Compound activity deposited in PubChem BioAssay by several laboratories.
Neddyl block – inhibitors of cullin neddylation, primary screen, biochemical, TR-FRET, uHTS, NAE and Ubc12; NEDD8-conjugating enzyme Ubc12 (Homo sapiens) + NEDD8-activating enzyme E1 regulatory …; AID 651699, 2012; actives 0.58% (n = 360,000); calls only at 25 µM; in the data active means inhibition above about 36%
Target sequence (P61081 whole entry, looked up): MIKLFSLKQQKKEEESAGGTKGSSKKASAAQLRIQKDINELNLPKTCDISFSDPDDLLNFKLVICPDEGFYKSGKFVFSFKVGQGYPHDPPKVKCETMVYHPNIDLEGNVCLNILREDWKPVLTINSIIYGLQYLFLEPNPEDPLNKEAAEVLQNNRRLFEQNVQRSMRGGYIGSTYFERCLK
Target sequence (Q13564 whole entry, looked up): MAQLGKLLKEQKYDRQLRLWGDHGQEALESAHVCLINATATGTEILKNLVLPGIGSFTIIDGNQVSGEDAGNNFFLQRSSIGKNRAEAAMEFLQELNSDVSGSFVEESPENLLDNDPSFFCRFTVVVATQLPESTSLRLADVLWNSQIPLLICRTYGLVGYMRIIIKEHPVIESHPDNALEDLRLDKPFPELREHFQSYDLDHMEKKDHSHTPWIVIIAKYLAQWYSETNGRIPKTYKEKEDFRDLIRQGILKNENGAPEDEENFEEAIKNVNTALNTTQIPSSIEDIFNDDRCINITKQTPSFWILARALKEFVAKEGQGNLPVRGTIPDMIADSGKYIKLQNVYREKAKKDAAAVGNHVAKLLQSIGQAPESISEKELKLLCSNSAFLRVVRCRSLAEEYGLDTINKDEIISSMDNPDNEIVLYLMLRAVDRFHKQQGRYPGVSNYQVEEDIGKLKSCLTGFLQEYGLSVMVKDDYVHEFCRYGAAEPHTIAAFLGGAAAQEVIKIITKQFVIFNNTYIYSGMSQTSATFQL
PfGluPho inh – PfG6PD enzyme inhibitors, primary screen, biochemical, fluorescence intensity, uHTS; glucose-6-phosphate dehydrogenase-6-phosphogluconolactonase (Plasmodium falciparum 3D7); PfGluPho enzyme, NADPH resazurin-diaphorase fluorescence; inhibition, % at 20 µM; actives 0.78% (n = 350,000); AID 504690, 2011;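 active means inhibition reaching at least a set limit at 20 µM in the primary screen, cut at about 59% in these data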;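 further: 0% = DMSO wells with substrate and 100% = DMSO wells lacking glucose-6-phosphate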
KLK7 zymogen act – proKLK7 zymogen activators, primary screen, biochemical, fluorescence intensity. Kallikrein-7 (Homo sapiens), P49862. purified proKLK7, EDANS-DABCYL substrate fluorescence; 100% is mature enzyme control, 0% vehicle. activation, % at 7 µM. actives 0.9% (n = 370,000). AID 652039, 2013;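 active means activation above the mean of all tested compounds plus 3 SD, computed per campaign excluding outliers beyond control limits, cut at about 13% in these data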
FAS TE block – FAS thioesterase domain inhibitors, primary screen, biochemical, fluorescence intensity, uHTS | Fatty acid synthase (Homo sapiens), P49327 | recombinant FAS-TE, OMFH fluorogenic substrate, fluorescence endpoint | inhibition, % at 15 µM | actives 0.67% (n = 360,000) | AID 602261, 2012;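 active means compounds whose normalised, plate-corrected inhibition of enzyme fluorescence in the single-dose primary screen is 50% or more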;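 further: 0% = DMSO with enzyme and 100% = substrate without enzyme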
FAS-TE conf – FAS thioesterase domain inhibitors, confirmation, biochemical, fluorescence intensity, single concentration | shares compounds with FAS TE block | AID 624325, 2012 | inhibition, % at 15 µM | actives 45% (n = 2,300) | recombinant FAS-TE, OMFH fluorogenic substrate;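 active means compounds inhibiting the enzyme by at least 50% at 15 µM in any one of the replicates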;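 further: 0% = enzyme with DMSO only and 100% = wells lacking enzyme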
Numbers without * were called inactive; i = inactive; . = not tested or not shown. The list is not random: actives were taken first. Their share in the collection is about 2.7%.

SMILES	Neddyl block	PfGluPho inh	KLK7 zymogen act	FAS TE block	FAS-TE conf
Cc1[nH]n(-c2ccccc2)c(=O)c1/C=N/NC(=O)c1cccc([N+](=O)[O-])c1	i	-46.6	-0.6	30.5	.
Nc1sc(Cc2ccccc2)cc1C(=O)NC1CCCCC1	i	.	0.1	.	.
O=C(O)CC(NC(=O)C(c1ccccc1)c1ccccc1)c1cccc([N+](=O)[O-])c1 (stereo not given)	i	-22.3	-0.2	51.8*	63.6*
CC(C)(C)C(=O)OCc1ccc(C2=CC(=O)CC(C)(C)C2=O)cc1	i	16.5	-0.1	82.4*	82.4*
O=C(CSc1nc2ccccc2c(=O)n1-c1ccc(F)cc1)Nc1cc(S(=O)(=O)N2CCOCC2)ccc1Cl	i	3.7	-0.7	77.6*	20.9
CCOc1ccc(S(=O)(=O)c2c(C(=O)c3ccccc3)cnc3cc4c(cc23)OCCO4)cc1	i	-3.9	-89.4	80.3*	40.4
O=C(NCc1ccc2c(c1)OCO2)c1ccc2c(c1)N(Cc1c(F)cccc1Cl)C(=O)CS2	i	-20.5	-0.1	54.3*	32.8*
CC1(C)CC(=O)C=C(c2ccc(COC(=O)C(c3ccccc3)c3ccccc3)cc2)C1=O	i	11.8	0.3	24.1	.
Cc1ccc(S(=O)(=O)N2[C@@H](c3ccc(C(C)(C)C)cc3)C(C(=O)O)=CC[C@H]2c2ccc(C(C)C)cc2)cc1	i	-59.0	-0.3	76.5*	25.1
Cc1sc(NC(=O)Cc2ccc3c(c2)OCO3)nc1-c1ccc2c(c1)CCN2C(=O)c1ccccc1F	i	8.5	0.3	81.2*	13.8
CC1=C(C(=O)Nc2ccc(C(=O)NCCCN3CCCCC3C)cc2)SCCO1 (stereo not given)	i	6.4	-0.4	-5.8	.
Nc1ccc(C(=O)Nc2ccc3nc(-c4ccncc4)[nH]c3c2)cc1	i	9.0	0.3	-8.4	.
CCn1c2ccccc2c2cc(NC(=O)c3ccc(C)c([N+](=O)[O-])c3)ccc21	i	10.7	0.4	52.2*	-1.9
CSc1nc(C)cc(C)c1C#N	i	-0.1	0.0	-5.6	.
CC(NC(=O)c1ccc([N+](=O)[O-])cc1Cl)C1CC2CCC1C2 (stereo not given)	i	4.1	-0.5	57.2*	65.9*
CC(=O)N1CCN(S(=O)(=O)c2cccc(C(=O)OCc3ccc(C(C)(C)C)cc3)c2)CC1	i	19.5	0.8	88.5*	51.2*
CC1Cc2cc(-c3csc(NC(=O)Cc4cccs4)n3)ccc2N1S(C)(=O)=O (stereo not given)	i	-0.1	-0.2	51.1*	53.2*
Cc1ccc(NC(=O)C2CCN(S(=O)(=O)c3ccc(C(C)(C)C)cc3)CC2)cc1S(=O)(=O)N1CCOCC1	i	3.5	0.0	88.9*	31.2
COc1ccc(C2CC(c3cccs3)=NN2C(=O)CSc2nc(=O)n3cc(C)ccc3n2)cc1 (stereo not given)	i	1.1	-0.4	52.9*	3.6
CCC(CC)C(=O)Nc1cc([N+](=O)[O-])ccc1Cl	i	0.0	0.3	17.2	.
COc1ccccc1C(=O)NC1CCCCN(Cc2cccc(F)c2)C1=O (stereo not given)	.	.	-0.5	.	.
CCOC(=O)C1=C(C)Nc2sc(C(=O)c3ccc(C)cc3)c(N)c2C1c1ccc(C(=O)OC)cc1 (stereo not given)	i	-1.1	-4.3	67.0*	15.4
COc1ccc(/C=C/C(=O)NC(=S)NNC(=O)c2cccnc2)cc1	i	-5.0	-0.2	-8.7	.
Cc1ccccc1NC(=O)CSc1ccc(-c2ccco2)nn1	i	1.7	0.2	-7.0	.
CC[C@@]1(c2cccc(C)c2)C(=O)N(C(=O)OC)N1C(=O)OC	i	5.2	-0.2	79.2*	70.5*
SMILES	Neddyl block	PfGluPho inh	KLK7 zymogen act	FAS TE block	FAS-TE conf
O=C(CSc1nnc(-c2c[nH]c3ccccc23)o1)N1c2ccccc2CCc2ccccc21	i	12.4	0.3	55.3*	11.1
CCOC(=O)C1=C(C)Nc2sc(C(=O)c3ccc(F)cc3)c(N)c2C1c1ccc(C(=O)OC)cc1 (stereo not given)	i	4.3	-11.6	19.4	.
COc1ccc(OC)c(NC(=O)C2(C)CCN2CCc2ccccc2)c1 (stereo not given)	i	.	0.6	29.5	.
Cc1ccc(S(=O)(=O)N2CCN(C(=O)c3cc4c(C)nn(-c5ccccc5)c4s3)CC2)cc1	i	4.5	0.3	62.2*	12.9
Fc1ccc(-c2n[nH]c(=S)n2N=Cc2ccc(OCc3ccccc3)cc2)cc1	.	.	-0.5	.	.
O=C(CSc1nnc(-c2cccnc2)n1Cc1ccco1)Nc1cc(Cl)ccc1F	.	.	0.5	.	.
COc1cc(CN2C(=O)C(CCc3ccccc3)ON=C2c2cnccn2)cc(OC)c1 (stereo not given)	i	.	0.5	22.5	.
O=C(NC1CCCCN(Cc2cccc(C(F)(F)F)c2)C1=O)c1ccc(F)c(F)c1 (stereo not given)	.	.	0.1	.	.
O=C(Nc1ccccc1C(F)(F)F)OCCN1C(=O)CCC12CCC(c1ccccc1)CC2 (stereo not given)	.	.	-0.4	.	.
CCCC(C)NC(=O)CC1Oc2ccccc2NC1=O (stereo not given)	.	.	-0.8	.	.
O=C(N/N=C/c1cccc(O)c1)C(=O)N1CCCCCC1	i	-13.2	0.9	-4.5	.
Cc1ccc(C)c(S(=O)(=O)N2CCN(C(=O)Cc3ccc(S(=O)(=O)N4CCOCC4)s3)CC2)c1	i	10.9	0.6	69.4*	63.0*
COc1cc(-c2nc(C(=O)NC3CCCCC3)cc3c2[nH]c2ccccc23)cc(OC)c1OC	i	23.2	-8.3	83.5*	9.8
O=C(/C=C/c1ccccc1)NC(=S)Nc1ccccc1	i	8.8	0.0	8.2	.
C=CCN(CC#Cc1cccnc1)Cc1ccc(OC)cc1OC	.	.	-0.1	.	.
CC(C)(C)c1ccc(-c2nnc(SCC(=O)Nc3ccc(Oc4ccccc4)cc3)n2Cc2ccco2)cc1	.	.	0.5	.	.
C#CCNC(=O)C[C@H]1C[C@@]2(C(=O)OC)C(=C[C@H](C3CCCC3)O[C@@H]2C)N(Cc2ccc(Cl)cc2Cl)C1=O	.	.	0.3	.	.
CCOc1ccc(NC(=S)N2CCc3cc(OC)c(OC)cc3C2COc2ccc3c(C)cc(=O)oc3c2)cc1 (stereo not given)	i	1.6	-4.8	77.7*	6.4
O=C(Nc1ccc(C(F)(F)F)cc1)OC1CC2CC1[C@H]1CCCCN1C2 (stereo not given in full)	.	.	0.0	.	.
CCc1nnc(NC(=O)c2c(-c3ccccc3)noc2C)s1	i	-12.3	-0.3	-1.4	.
Cc1ccc(S(=O)(=O)N2CCOCC2)cc1NC(=O)CSc1nc2ccccc2c(=O)n1Cc1ccccc1	i	-1.4	-0.6	50.3*	23.8
COc1ccc(-c2cnnn2-c2ccc(NC(=O)c3ccc(S(=O)(=O)N4CCCCC4)cc3)cc2)cc1	i	2.7	-2.4	57.9*	-1.3
